APOBEC3G inh: blocks human APOBEC3G single-stranded DNA deamination; recombinant A3G, ssDNA deamination FAM/TAMRA fluorescence; 0.28% of 330,000 active; Q9HC16; inhibition, % at 20 µM; AID 493012;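 active = inhibition of at least 40% at 20 µM, with no more than 30% in the related APOBEC3A deaminase screen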;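 also: plate controls were DMSO wells with A3G for no effect and wells lacking A3G enzyme for full effect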
eIF4H FP inh: inhibitors of RNA binding by human eIF4H; inhibition, % at 35 µM; Q15056; eIF4H fluorescence polarization binding assay; 0.94% of 290,000 active;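 also: calls also rest on retests at 20 µM and on dose response follow-up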
PHOSPHO1 inh: blocks human PHOSPHO1 phosphatase activity; 1.1% of 290,000 active; inhibition, % at 13.3 µM; recombinant PHOSPHO1, absorbance phosphatase assay; Q8TCT1; AID 1565; in the data active = inhibition above about 60%
APOBEC3A inh: human APOBEC3A DNA deaminase inhibition; recombinant A3A, FAM/TAMRA ssDNA deamination fluorescence; 0.41% of 330,000 active; inhibition, % at 20 µM; P31941;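 active = at least 40% inhibition at 20 µM here, with at most 30% in a related deaminase screen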;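 also: plate controls were A3A with DMSO for no effect and wells lacking A3A enzyme for full effect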
PABP FP inh: blocks human PABP binding to poly(A) RNA; fluorescence polarization; calls only at 35 µM; AID 2014; 1% of 290,000 active;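 also: calls also rest on retests at 20 µM and on dose response follow-up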
Target sequence (P11940 whole entry, looked up): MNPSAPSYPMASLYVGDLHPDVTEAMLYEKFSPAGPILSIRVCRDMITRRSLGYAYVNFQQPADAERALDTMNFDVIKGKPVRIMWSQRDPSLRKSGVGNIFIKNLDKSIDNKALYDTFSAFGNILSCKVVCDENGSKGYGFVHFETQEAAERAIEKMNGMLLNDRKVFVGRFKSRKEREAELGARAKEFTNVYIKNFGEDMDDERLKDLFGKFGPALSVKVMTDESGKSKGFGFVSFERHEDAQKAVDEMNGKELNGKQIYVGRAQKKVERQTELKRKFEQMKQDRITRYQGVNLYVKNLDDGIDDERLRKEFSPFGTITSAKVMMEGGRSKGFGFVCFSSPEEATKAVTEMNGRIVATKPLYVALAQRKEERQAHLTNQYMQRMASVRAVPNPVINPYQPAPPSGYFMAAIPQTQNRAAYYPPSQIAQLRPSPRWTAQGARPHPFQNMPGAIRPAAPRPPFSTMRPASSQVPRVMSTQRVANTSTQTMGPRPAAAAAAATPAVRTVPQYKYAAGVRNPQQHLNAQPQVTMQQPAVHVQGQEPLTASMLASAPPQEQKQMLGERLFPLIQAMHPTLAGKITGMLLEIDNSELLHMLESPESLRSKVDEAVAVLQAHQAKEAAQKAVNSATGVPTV
PABP1 MLLE inh: blocks PAM2 peptide binding to the PABP1 MLLE domain | 0.36% of 360,000 active | inhibition, % at 20 µM | GST-MLLE / FITC-PAM2 fluorescence polarization | P11940; in the data active = inhibition above about 35%, passing the limit was not always enough;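 also: plate controls were DMSO wells with GST-MLLE for no effect and wells lacking GST-MLLE protein for full effect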
* = called active by the depositor; i = inactive; ? = inconclusive; . = no result shown; + = active, no number. Shown are actives, neighbours in structure and some others; about 2.6% of the full set was active somewhere. Unless noted, no rule for the calls is given here.

SMILES	APOBEC3G inh	eIF4H FP inh	PHOSPHO1 inh	APOBEC3A inh	PABP FP inh	PABP1 MLLE inh
CCOC(=O)CSc1nc(C2CC2)nc2ccccc12	-4	-4	23	-3	i	36*
O=C(NC1CC1)c1cc(-c2ccco2)nc2ccccc12	.	98*	-6	.	+	-7
Cn1c(-c2sc3cc(C(F)(F)F)cnc3c2-c2cccnc2)n[nH]c1=S	39	-9	92*	-4	i	-44
COc1ccc(-n2nnnc2SCC(=O)NNC(=O)c2ccc([N+](=O)[O-])cc2)cc1	-5	63*	-2	6	+	-61
COC(=O)C1CC(=O)N(c2ccc(OCc3ccccc3Cl)cc2)C1 (stereo unspecified)	-9	103*	29	-4	+	18
Cc1ccc(NC(=O)CSc2nc(=O)n(Cc3ccncc3)c3c2CCC3)c(C)c1	-1	.	.	-1	.	8
CCc1nc(SCC(=O)c2ccc3c(c2)OCCO3)c2ccccc2n1	1	-11	2	-1	i	26
CCN(CC)S(=O)(=O)c1cccc(NC(=O)COC(=O)CCC(=O)c2cccs2)c1	-4	1	73*	5	i	-19
O=C(NC(=S)Nc1ccc2c(c1)OCCO2)c1cccc(Br)c1	-6	0	-7	-3	i	40*
CCOC(=O)N1CCC(N(CCN(C)C)C(=S)Nc2cccc(SC)c2)CC1	-4	6	-10	1	i	17
O=C(O)C1Nc2c(cccc2C(F)(F)F)C2C=CCC12 (stereo unspecified)	.	80*	-7	.	+	.
CCCCN1C(=O)C(CC(=O)NCc2ccco2)CC(C(=O)N(CC)CC)=C1C (stereo unspecified)	.	.	.	.	.	8
C=CCC(O)(CC=C)CNC(=O)c1ccc(OC)c(OC2CCN(C(C)=O)CC2)c1	-4	4	34	-5	i	8
Cn1c(=O)[nH]c(=O)c2c1nc(SCC(=O)O)n2CCc1ccccc1	-3	-8	91*	-5	i	-71
COc1ccc(OC)c(NC(=O)COc2coc(CN3CCc4ccccc43)cc2=O)c1	1	.	.	1	.	-5
Cc1cc(C)n2nc(C(=O)OCC(=O)c3cc(C)n(C)c3C)nc2n1	25	62*	39	35	i	8
Cc1cccc(NC2(C(F)(F)F)N=C3SCCN3C2=O)n1 (stereo unspecified)	-8	-5	14	1	i	40*
CN(C)C=NC(=O)c1cn(-c2ccc(F)cc2)c(=O)c2ccccc12	-5	9.9*	28	-3	i	7
CC(NCCCSc1ccccc1)C(O)c1ccc(O)cc1 (stereo unspecified)	.	.	.	.	.	-5
COc1ccc(-c2cc(-c3cccs3)c(C#N)c(SCC(=O)NCc3ccco3)n2)cc1	-5	55*	-14	-1	i	8
CCCSc1nc(N)nc2c1ncn2C1OC(CO)C(O)C1O (stereo unspecified)	.	.	.	.	.	-36
Cc1ccc(CSc2ccc(-c3ccco3)nn2)cc1	1	66	-9	3	i	12
Cc1ccc(NC2=CC(=O)CC(C)(C)C2)c(N)c1	-6	82*	27	1	+	6
O=C(CN1CCCCC1)N1N=C(c2cccs2)CC1c1cccs1 (stereo unspecified)	-5	-10	26	-1	i	17
CCCCCCn1c(SCCN2CCOCC2)nc2c1c(=O)[nH]c(=O)n2C	-2	6	-15	-1	i	-30
SMILES	APOBEC3G inh	eIF4H FP inh	PHOSPHO1 inh	APOBEC3A inh	PABP FP inh	PABP1 MLLE inh
COc1ccc(NC(=S)NCCCCCC(=O)C[N+](=O)[O-])cc1	3	2	77*	4	i	26
Nc1c(C(=O)Nc2ccc(Br)cc2)sc2nc(N3CCOCC3)c3c(c12)CCCC3	.	.	.	.	.	11
COc1cccc(N2CCN(Cc3nc4ccccc4c(=O)[nH]3)CC2)c1	-5	11	1	-5	i	-5
O=S1(=O)N=C(SCCO)c2ccccc21	-7	6	92*	0	i	21
COc1cc(C(=S)N2CCCC2)cc(OC)c1O	6	-6	76*	-1	i	27
CCOc1cc(C(=O)Nc2ccc(S(=O)(=O)NC3=NCCCCC3)cc2)cc(Br)c1OC	-3	.	.	9	.	-18
CCCCc1nc(SCC(=O)N2CCOCC2)c2c(=O)n(C)c(=O)n(C)c2n1	-2	2	9	-2	i	2
CCN1C(=O)/C(=C2\SC(=S)N(NC(=O)c3ccccc3O)C2=O)c2ccccc21	-5	-15	4	-11	i	39*
